Experimental data: PubChem BioAssay (NCI)
Compounds without any hit were thinned out: in the full panel of roughly 79,000, 15% have a hit. Activity calls are given as the source filed them. No stated cut-off is given here; in the data, active means growth inhibition above about 70%; inactive means the rest.

Experiments:
[1] = NCI Yeast Anticancer Drug Screen. Data for the rad50 strain (AID 155);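 further: 0% = growth of vehicle-only cultures of the same strain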; conditions: S. cerevisiae rad50 strain growth inhibition, stronger effect = higher value
How it was run: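 Genetically altered yeast (DNA repair pathway); compound treatment; growth inhibition vs vehicle ctrl.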

[2] = NCI Yeast Anticancer Drug Screen. Data for the mec2-1 strain (AID 157); conditions: S. cerevisiae mec2-1 strain, stronger effect = higher value
How it was run: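 Yeast mec2-1 mutant treated with compound. Readout: growth inhibition vs vehicle controls.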

[3] = NCI Yeast Anticancer Drug Screen. Data for the sgs1 mgt1 strain (AID 161);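 further: 0% = growth of cultures given vehicle only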; conditions: S. cerevisiae sgs1 mgt1 strain, stronger effect = higher value
How it was run: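 Read-out: growth inhibition vs vehicle controls. Cells: mutant yeast strain deficient in DNA damage repair.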

[4] = NCI Yeast Anticancer Drug Screen. Data for the cln2 rad14 strain (AID 165);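 further: 0% = growth equal to vehicle treated cultures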; conditions: S. cerevisiae cln2 rad14 strain, stronger effect = higher value
How it was run: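 cln2 rad14 yeast strain; compound exposure; growth inhibition read vs vehicle controls.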

[5] = NCI Yeast Anticancer Drug Screen. Data for the bub3 strain (AID 167); conditions: S. cerevisiae bub3 mutant strain, stronger effect = higher value
How it was run: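 Yeast carrying a defined mutation is treated with each compound, and growth is compared with that of vehicle-exposed cells to give inhibition.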

[6] = NCI Yeast Anticancer Drug Screen. Data for the mlh1 rad18 strain (AID 175); conditions: S. cerevisiae mlh1 rad18 strain growth inhibition, stronger effect = higher value
How it was run: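 Yeast w/ defined DNA-repair lesions; compound exposure; growth vs vehicle controls → % inhibition.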

[7] = at 5.0 µM (retest, dose inferred, filed as 0.5)
[8] = at 50.0 µM (retest, dose inferred, filed as 5.0)

Measured: growth inhibition

Cc1ccc(/C=C2\CCCC(CN3CCCCC3)C2=O)cc1 (stereo not given)
active: [1]; [8] 99% | [1]; at 50.0 µM 75% | [2]; [8] 99% | [2]; at 50.0 µM 83% | [3]; [8] 99% | [3]; at 50.0 µM 87.8% | [4]; [8] 98% | [4]; at 50.0 µM 73.3% | [5]; [8] 99% | [5]; at 50.0 µM 89.3% | [6]; [8] 99% | [6]; at 50.0 µM 90%
inactive: [1]; [7] 23% | [2]; [7] 34% | [3]; [7] 30% | [4]; [7] 45% | [5]; [7] 37% | [6]; [7] 32%

O=C1C=CC(=O)N1c1ccc(-c2nc3ccccc3o2)cc1
inactive: [1]; [7] 66%
active: [1]; [8] 92% | [1]; at 50.0 µM 86.2% | [2]; [7] 70% | [2]; [8] 91% | [2]; at 50.0 µM 88.9% | [3]; [7] 100% | [3]; [8] 96% | [3]; at 50.0 µM 91.5% | [4]; [7] 81% | [4]; [8] 96% | [4]; at 50.0 µM 88% | [5]; [7] 100% | [5]; [8] 87% | [5]; at 50.0 µM 88.5% | [6]; [7] 82% | [6]; [8] 90% | [6]; at 50.0 µM 90%

OC(C(=Nc1ccccc1)c1ccccc1)c1ccccc1 (stereo not given)
active: [1]; [8] 96% | [1]; at 50.0 µM 98.7% | [2]; [8] 99% | [2]; at 50.0 µM 98.6% | [3]; [8] 98% | [3]; at 50.0 µM 99.2% | [4]; [8] 98% | [4]; at 50.0 µM 98.8% | [5]; [8] 98% | [5]; at 50.0 µM 97.8% | [6]; [8] 99% | [6]; at 50.0 µM 99.1%
inactive: [1]; [7] 50% | [2]; [7] 11% | [3]; [7] 1% | [4]; [7] -3% | [5]; [7] 15% | [6]; [7] 39%

CCCCCCCCCCCCCCCCCCOP(=O)([O-])OCC[N+](C)(C)C
inactive: [1]; [7] 14% | [2]; [7] -2% | [3]; [7] -2% | [4]; [7] 15% | [5]; [7] 7% | [6]; [7] 10%
active: [1]; [8] 99% | [1]; at 50.0 µM 90.5% | [2]; [8] 99% | [2]; at 50.0 µM 92% | [3]; [8] 99% | [3]; at 50.0 µM 92.5% | [4]; [8] 89% | [4]; at 50.0 µM 89.5% | [5]; [8] 99% | [5]; at 50.0 µM 90.3% | [6]; [8] 99% | [6]; at 50.0 µM 91.6%

CC[C@@]1(OP(=O)(O)O)C(=O)OCc2c1cc1n(c2=O)Cc2cc3ccccc3nc2-1
inactive: [2]; [7] 33% | [3]; [7] 6% | [3]; [8] -37% | [4]; [7] -11% | [4]; [8] -58% | [4]; at 50.0 µM 67% | [5]; [7] 14% | [5]; [8] -15% | [6]; [7] 49%
active: [1]; [7] 89% | [1]; [8] 92% | [1]; at 50.0 µM 79.2% | [2]; [8] 95% | [2]; at 50.0 µM 87.1% | [3]; at 50.0 µM 80.7% | [5]; at 50.0 µM 77.2% | [6]; [8] 86% | [6]; at 50.0 µM 74.2%

COC(=O)N/N=C(\c1ccc(O)cc1)C(C)C1(O)C(=O)Nc2ccccc21 (stereo not given)
inactive: [1]; [7] -16% | [1]; [8] 35% | [1]; at 50.0 µM -19.5% | [2]; [7] 6% | [2]; [8] 20% | [2]; at 50.0 µM 7.45% | [3]; [7] 7% | [3]; [8] 26% | [3]; at 50.0 µM 16.9% | [4]; [7] -2% | [4]; [8] 23% | [4]; at 50.0 µM -30.2% | [5]; [7] 1% | [5]; [8] 34% | [5]; at 50.0 µM -0.8% | [6]; [7] -3% | [6]; [8] 28% | [6]; at 50.0 µM 14.2%

Cc1nc(Nc2ccc(Cl)cc2)sc1C(=O)NNc1ccc([N+](=O)[O-])cc1[N+](=O)[O-]
active: [1]; at 50.0 µM 88.8% | [2]; at 50.0 µM 90.2% | [3]; at 50.0 µM 90.5% | [4]; at 50.0 µM 89.4% | [5]; at 50.0 µM 92.8% | [6]; at 50.0 µM 89.8%
inactive: [1]; [7] 24% | [1]; [8] 24% | [2]; [7] 9% | [2]; [8] 9% | [3]; [7] -6% | [3]; [8] -6% | [4]; [7] 9% | [4]; [8] 9% | [5]; [7] 10% | [5]; [8] 10% | [6]; [7] 16% | [6]; [8] 16%

CN(C)C1C=CCC(c2ccccc2)C1[N+](=O)[O-] (stereo not given)
active: [1]; [8] 83% | [1]; at 50.0 µM 93.2% | [2]; at 50.0 µM 96.9% | [3]; [8] 81% | [3]; at 50.0 µM 98.5% | [4]; [8] 70% | [4]; at 50.0 µM 92.3% | [5]; [8] 79% | [5]; at 50.0 µM 92.5% | [6]; [8] 94% | [6]; at 50.0 µM 98.8%
inactive: [1]; [7] 1% | [2]; [7] 10% | [2]; [8] 68% | [3]; [7] 7% | [4]; [7] 5% | [5]; [7] 1% | [6]; [7] 5%

Clc1ccc(C2=Nc3ccccc3SC(c3ccc(Cl)c(Cl)c3)C2)c(Cl)c1 (stereo not given)
inactive: [1]; [7] 16% | [1]; [8] 16% | [1]; at 50.0 µM 64.2% | [2]; [7] 12% | [2]; [8] 12% | [2]; at 50.0 µM 49.3% | [3]; [7] 1% | [3]; [8] 1% | [3]; at 50.0 µM 63.3% | [4]; [7] 10% | [4]; [8] 10% | [4]; at 50.0 µM 40.8% | [5]; [7] 9% | [5]; [8] 9% | [6]; [7] 13% | [6]; [8] 13% | [6]; at 50.0 µM 63.7%
active: [5]; at 50.0 µM 70.4%

CC(=O)OC1CCC2(C)C(C1)C(OC(C)=O)CC1C3CCC(c4cccc(=O)o4)C3(C)CCC12 (stereo not given)
active: [1]; at 50.0 µM 85.1% | [2]; [8] 84% | [2]; at 50.0 µM 86.7% | [3]; [8] 72% | [3]; at 50.0 µM 84.8% | [4]; [8] 76% | [4]; at 50.0 µM 84.9% | [5]; [8] 79% | [5]; at 50.0 µM 81.2% | [6]; at 50.0 µM 85%
inactive: [1]; [7] 2% | [1]; [8] 64% | [2]; [7] 11% | [3]; [7] 17% | [4]; [7] 5% | [5]; [7] -2% | [6]; [7] -6% | [6]; [8] 66%
